Source: PubChem BioAssay
Compounds with a hit are over-represented: about 11% of the library has one in this group of screens.
IMPase cell inh = qHTS Assay for Identifying the Cell-Membrane Permeable IMPase Inhibitors | 120,000 tested, under 10 active | inhibition (IP1 accumulation), % at 46.1 µM | CHO-M1 cells, IP1 accumulation, HTRF TR-FRET ratio; active = well fitted curve in the direction sought with a large enough effect in the signal ratio, not every such curve was filed as active; inconclusive = small, poorly fitted or top-dose-only effect, or a change in a side signal; inactive = no such curve, though single readings can be large or run the other way; the % refers to the signal ratio;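 also: cells stimulated with carbachol in lithium chloride buffer; higher means more IMPase inhibition seen as more IP1 and lower FRET ratio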
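Seeded CHO-M1 cells were dosed with compound at up to 46 uM, stimulated with carbachol for 30 min, then lysed in IP-One detection reagents. Higher IP1 lowers the TR-FRET signal.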
ALDH1A1 inh = qHTS Assay for Inhibitors of Aldehyde Dehydrogenase 1 (ALDH1A1) | AID 1030, 2008 | 220,000 compounds, 7.3% hits | Purified ALDH1A1, NADH fluorescence, propionaldehyde substrate | Potency, µM (top dose mostly 75.3 µM), most hits filed as inhibitors | Aldehyde dehydrogenase 1A1 (Homo sapiens), P00352
Target sequence (P00352 whole entry, looked up): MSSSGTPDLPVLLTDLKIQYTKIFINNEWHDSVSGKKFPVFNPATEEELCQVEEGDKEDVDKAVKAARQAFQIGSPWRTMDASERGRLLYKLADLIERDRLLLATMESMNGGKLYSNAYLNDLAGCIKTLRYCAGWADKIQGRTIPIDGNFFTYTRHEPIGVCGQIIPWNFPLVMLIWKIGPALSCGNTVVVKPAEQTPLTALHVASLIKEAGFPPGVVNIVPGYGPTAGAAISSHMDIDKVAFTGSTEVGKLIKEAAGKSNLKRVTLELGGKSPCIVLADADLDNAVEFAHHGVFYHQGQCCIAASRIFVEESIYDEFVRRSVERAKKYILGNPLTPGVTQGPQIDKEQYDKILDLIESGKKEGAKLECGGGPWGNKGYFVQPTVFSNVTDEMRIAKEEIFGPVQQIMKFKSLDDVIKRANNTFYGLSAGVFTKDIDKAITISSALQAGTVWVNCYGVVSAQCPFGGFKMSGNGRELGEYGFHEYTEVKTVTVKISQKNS
IMPase Li inh = qHTS Assay for Identifying the Cell-Membrane Permeable IMPase Inhibitors: Potentiation with Lithium; Potency, µM (doses to about 59.4 µM), usual class: inhibitors; 210,000 compounds, 0.35% hits; AID 1457, 2008; CHO-M1 cells, IP1 TR-FRET (IP-One), carbachol + lithium; active = well fitted inhibition curve with a large enough effect; inconclusive = small, poorly fitted or top-dose-only effect; inactive = no such curve, though single readings can be large or run the other way;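 also: IP1 builds up when IMPase is blocked and the TR-FRET signal falls; nearly all actives have a fitted effect of over 50% in size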
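CHO cells stably expressing M1 receptor (2000/well) were cultured 16–30 h, then exposed to compounds with a small lithium addition for 30 min at 37C. IP1 was measured by TR-FRET competition; AC50 from Hill fits.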
HPGD inh = qHTS Assay for Inhibitors of HPGD (15-Hydroxyprostaglandin Dehydrogenase); 150,000 compounds, 4.3% hits; Potency, µM, hits mostly inhibitors; 15-hydroxyprostaglandin dehydrogenase [NAD(+)] (Homo sapiens), P15428; purified HPGD, NADH fluorescence kinetic, PGE2 substrate
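NADH formation kinetics: reaction with 30 uM PGE2 and 1 mM NAD+ (final), 20 nM enzyme, Tris-HCl pH 8 with Tween 20, after 15 min compound preincubation at room temperature. Fluorescence change, last versus first of five reads.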
PNC assembly inh = High Content Assay for Compounds that inhibit the Assembly of the Perinucleolar Compartment; activity change (PNC), negative = inhibition, % at 10 µM; PC3M PTB-GFP, PNC prevalence imaging, 16 h; hits give low values; 140,000 compounds, 3.1% hits; AID 2417, 2010;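 active = readout at or below -70, meaning at least 70% loss of cells showing the perinucleolar compartment, a nuclear body marking cancer cells; inconclusive = readout between -30 and a set limit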
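Compounds are pinned in duplicate onto adhered PC3M cells stably expressing GFP-tagged PTB and incubated 16 h at 37 C. Cells are then fixed, nuclei stained with Hoechst, and PNC-positive cells counted.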
Numbers stand for hits; . = inactive; ? = inconclusive; / = no result given; ! = not active in a repeat; [ ] = dose if it differs, or a comment. Unless noted, calls follow the shape of the dose curve; as a rule, active = well fitted inhibition curve with a large enough effect (not every such curve was filed as active); inconclusive = small, poorly fitted or top-dose-only effect, or another doubt; inactive = no such curve, though single readings can be large or run the other way.

SMILES	IMPase cell inh	ALDH1A1 inh	IMPase Li inh	HPGD inh	PNC assembly inh
O=C(NC(=S)N1CCN(c2ccc(Cl)cc2[N+](=O)[O-])CC1)c1cccs1	.	7.9µM	.	.	-112
CC1CCN(S(=O)(=O)c2ccc(NC(=O)CSc3nnnn3C)cc2)CC1	.[1.84 µM]	.	.	.	?
N#CC1=C(SCc2ccccc2Cl)NC(=O)C(C(N)=O)C1 (configuration not stated)	.	16µM	.	.	.
CC(C)=CC[C@@H](O)C1=CC(=O)c2c(O)ccc(O)c2C1=O	/	?	.	/	/
COc1ccc(-c2cnn3c(N)c(S(=O)(=O)c4ccccc4)cnc23)cc1	.	.	.	20µM	.
CCOc1ccccc1NC(=O)c1sc2nc(C)cc(C)c2c1N	.	/	/	/	/
Cc1ccc(NC(=O)c2c(C(=O)Nc3ccccc3)sc3nc(C)cc(=O)n23)cc1	/	4.5µM	.	/	/
COc1ccc(NC(=O)c2cc([N+](=O)[O-])ccc2O)cc1	/	.	.	/	/
Cc1cccc2c(CC(=O)Nc3ccccc3)noc12	/	.	.	.	.
CCC(C)NC(=O)C1CCC(=O)N(c2cc(OC)c(OC)c(OC)c2)C1c1ccc(OC)cc1 (configuration not stated)	?	.	.	.	-100
Cc1c(NC(=O)c2ccc(-c3cccc([N+](=O)[O-])c3)o2)cccc1-c1nc2cc(Cl)ccc2o1	.	/	/	/	/
O=C(c1ccccc1)c1c[nH]c(C(=O)C(Cl)(Cl)Cl)c1	/	3.55µM	.	/	/
COc1cc(OC)cc(C(=O)Nc2ccc(-c3nc4cc(C(C)C)ccc4o3)cc2)c1	.	/	/	/	/
CCCCCSc1nc2c(c(=O)[nH]c(=O)n2C)n1C(C)C	.	?	.	.	-119.3
COc1ccccc1NC(=S)N(Cc1ccco1)Cc1cc2ccc(C)c(C)c2[nH]c1=O	/	?	.	.	-84
CCN(C(=O)CCS(=O)(=O)c1ccc(Br)cc1)c1ccc2c(c1)OCO2	.	16µM	.	.	.
COC(=O)CC1C(C)(C)C(=O)C2CC3=C4CC(=O)OC(c5ccoc5)[C@]4(C)CCC3[C@@]1(C)C2=O (some centres not stated)	/	.	.	.	/
O=Nc1ccc(NOC(=O)c2ccccc2Br)cc1	/	13µM	.	28µM	.
CCN(CC)CCCNC(=O)C1CCC(=O)N(c2ccc(OC)cc2)C1c1ccc(F)cc1 (configuration not stated)	.	.	.	.	.
COc1cc(C(Nc2ccc(S(=O)(=O)N3CCC(C)CC3)cc2)C(=O)NCC2CCCO2)cc(OC)c1OC (configuration not stated)	/	3.5µM	.	.	.
CC(=O)c1ccc(N2C(=O)[C@@H]3C(C(=O)CCN4C(=O)c5ccccc5C4=O)=NN[C@@H]3C2=O)cc1	/	.	.	.	-108
CC(C)Cn1c(-c2ccccc2F)n[nH]c1=S	.	.	.	.	.
CCN(CC)c1ccc2ccc(=O)oc2c1	/	?	.	/	/
CCOC(=O)C1CCCN(CCC(=O)Nc2ccccc2)C1 (configuration not stated)	.	.	.	.	.
CC(=O)OC(C)C	/	.	.	.	/
SMILES	IMPase cell inh	ALDH1A1 inh	IMPase Li inh	HPGD inh	PNC assembly inh
COC(=O)C1=C(C(=O)OC)[C@@H]2N(C)c3ccc(OC)cc3[C@@]23C[C@@H](C(=O)OC)N(S(=O)(=O)c2ccc(C)cc2)C3=N1	/	.[13.5 µM]	.	.	/
Cc1ccccc1OCc1nc(-c2ccc(NC(=O)c3ccco3)cc2)no1	.	.	.	?	-100.0
Cc1ccc2cc(CN(Cc3ccco3)C(=S)NCC3CCCO3)c(=O)[nH]c2c1 (configuration not stated)	/	.	.	/	/
CCn1c(C(=O)NCCCc2ccccc2)cc2sccc21	/	.	.	.	.
O=C(CCCOc1ccccc1)NCC1CCCO1 (configuration not stated)	.	.	.	12.6µM	.
O=C(CSCc1ccco1)Nc1cc(C(F)(F)F)ccc1N1CCOCC1	.	7.1µM	.	28µM	.
CCCCN1C=CC(=C2C(=O)c3ccccc3C2=O)C=C1	/	2.82µM	.	/	/
O=C(NC(c1ccccc1)c1ccccc1)c1ccc(Br)o1	.	0.79µM	.	.	.
CN(C)S(=O)(=O)c1cccc(NC(=O)COC(=O)c2ccc([N+](=O)[O-])o2)c1	/	20µM	.	.	.
CCc1cccc2c1NC(=O)C21N2CCCC2C(C(=O)c2ccc3ccccc3c2)C12C(=O)Nc1ccccc12 (configuration not stated)	.	20µM	.	.	.
O=C(COc1cccc(NC(=O)c2cccs2)c1)c1ccc(F)cc1	/	.	.	15.8µM	.
C=CCSC1=NC(=O)/C(=C/c2cccs2)S1	/	?	.	32µM	.
O=C(NC[C@@H](O)CO)c1c(I)c(C(=O)NC[C@@H](O)CO)c(I)c(N(CCO)C(=O)CO)c1I	.	.	.	.	/
O=C(O)CSc1cc(NS(=O)(=O)c2cccc([N+](=O)[O-])c2)c2ccccc2c1O	/	3.5µM	/	/	/
Cc1nn(-c2ccc(F)cc2)c(C)c1NS(=O)(=O)c1ccc(Cl)cc1	.	.	.	.	.
Cc1cccc(C)c1OCc1nnc(NC(=O)CSc2ccc(Cl)cc2)s1	/	.	.	.	.
CCNc1ncc2nc(-c3ccc(F)cc3)c(=O)n(CCC#N)c2n1	/	?	10µM	?	/
Brc1cccc(-c2nnc(CN3CCN(c4ccccn4)CC3)o2)c1	.	/	/	/	/
COc1ccc(N(C(C)C(=O)N/N=C/c2ccc(OC(C)C)cc2)S(C)(=O)=O)cc1 (configuration not stated)	.	14µM	.	.	.
CN(C)CCNC(C(=O)Nc1cc(Cl)cc(Cl)c1)c1ccccc1 (configuration not stated)	/	.	.	/	/
O=C(C1CCCN(Cc2cccnc2)C1)N1CCCCC1 (configuration not stated)	.	5µM	/	/	-82
CCc1nc(N2CCCCC2)c2oc3ccccc3c2n1	.	12.6µM	.	.	.
COc1ccc(CCNC(=O)CN(c2ccccc2)S(=O)(=O)N(C)C)cc1	.	/	/	/	/
CCOc1ccc(Cl)cc1C1CC(=O)Nc2cc(OC)c(OC)c(OC)c21 (configuration not stated)	.	/	/	/	/
O=C(COc1ccccc1)NNC(=S)NC(=O)c1ccc(Cl)cc1Cl	.	7.94µM	.	35.5µM	.
CCOC(=O)c1sc(NC(=O)C2C3C=CC(C3)C2C(=O)O)nc1C (configuration not stated)	.	0.5µM	.	.	.
CCOC(=O)c1ccc(Cl)c(NC(=O)c2ccc(-c3ccccc3)cc2)c1	.	.	.	.	.
Cn1c(CNC(=O)c2ccc(Cl)cc2)nnc1SCC(=O)Nc1sc2c(c1C#N)CCCC2	.	?	.	.	.
COc1ccc(S(=O)(=O)N2CCOCC2)cc1NC(=O)COC(=O)C1COc2ccccc2O1 (configuration not stated)	/	.	.	.	-92
